Records with an inconclusive call do not appear. Entries that show only a call come without a potency. Calls of active or inactive are those of the source. Calls come from the whole dose curve; as a rule, active = well fitted inhibition curve with a large enough effect; inconclusive = small, poorly fitted or top-dose-only effect; inactive = flat fitted curve, though single readings scatter.
Key:
Test in all cases: qHTS profiling for inhibitors of Plasmodium falciparum proliferation (AID 504749); note: nearly all actives have a fitted effect of over 60% in size
Details in all cases: P. falciparum in erythrocytes, SYBR Green DNA, 72 h; series mostly up to 28.7 µM
[1] = system: CP286
Outline: (§1)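 Quantitative HTS: compounds pinned into medium, infected erythrocytes added (0.3% parasitemia, 2.5% hematocrit), 72 h culture at 37 C under 5% CO2. Saponin/Triton lysis with SYBR Green I, overnight RT, then fluorescence read.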

[2] = system: CP291
Outline: as §1

[3] = system: CP297
Outline: as §1

[4] = system: CP305
Outline: as §1

[5] = system: CP315
Outline: as §1

[6] = system: CP325
Outline: as §1

[7] = system: CP329
Outline: as §1

[8] = system: CP335
Outline: as §1

[9] = system: DFO2036
Outline: as §1

[10] = system: DIV14
Outline: as §1

[11] = system: DIV17
Outline: as §1

[12] = system: DIV30
Outline: as §1

[13] = system: Dd2
Outline: as §1

[14] = system: ECU
Outline: as §1

[15] = system: FAB9
Outline: as §1

[16] = system: HB3
Outline: as §1

[17] = system: ICS
Outline: as §1

[18] = system: JCK
Outline: as §1

[19] = system: N140
Outline: as §1

[20] = system: GB4
Outline: as §1
Potency is the fitted concentration of half-maximal effect.

| Structure (SMILES) | Potency [1] | Potency [2] | Potency [3] | Potency [4] | Potency [5] | Potency [6] | Potency [7] | Potency [8] | Potency [9] | Potency [10] | Potency [11] | Potency [12] | Potency [13] | Potency [14] | Potency [15] | Potency [16] | Potency [17] | Potency [18] | Potency [19] | Potency [20] |
| --- | --- | --- | --- | --- | --- | --- | --- | --- | --- | --- | --- | --- | --- | --- | --- | --- | --- | --- | --- | --- |
| Cc1cc2c(s1)Nc1ccccc1N=C2N1CCN(C)CC1 | inactive | inactive | inactive | inactive | inactive | inactive | inactive | inactive | inactive | inactive | inactive | inactive | inactive | inactive | inactive | inactive | inactive | inactive | inactive |  |
| COC(=O)C1=C(C)NC(C)=C(C(=O)OCCCN2CCC(c3ccccc3)(c3ccccc3)CC2)C1c1cccc([N+](=O)[O-])c1 (stereo not given) | 2.82 µM (active) | 6.75 µM (active) | 4.78 µM (active) | 7.57 µM (active) | 9.53 µM (active) | 6.01 µM (active) | 8.49 µM (active) | 4.26 µM (active) | 7.94 µM (active) | 3.38 µM (active) | 4.26 µM (active) | 4.78 µM (active) | 3.55 µM (active) | 4.47 µM (active) |  | 8.91 µM (active) | 1.41 µM (active) |  | 5.01 µM (active) | 1.9 µM (active) |
| CCN(CCO)CCCC(C)Nc1ccnc2cc(Cl)ccc12 (stereo not given) |  |  |  | inactive | inactive | inactive | inactive | inactive | inactive |  | inactive | inactive | inactive |  | 1.41 µM (active) | 1 µM (active) | inactive | inactive | inactive |  |
| O=C(OC1C[C@H]2CC[C@@H](C1)[N+]21CCCC1)C(O)(c1ccccc1)c1ccccc1 (stereo not given in full) | 3.98 µM (active) |  |  | 4.26 µM (active) |  |  | 4.78 µM (active) | 4.26 µM (active) |  |  |  | 4.78 µM (active) | 0.0891 µM (active) | 5.01 µM (active) |  |  |  | inactive |  | 4.26 µM (active) |
| CCC[C@@H]1C[C@@H](C(=O)N[C@@H]([C@H]2O[C@H](SC)[C@H](O)[C@@H](O)[C@H]2O)[C@@H](C)O)N(C)C1 |  |  |  |  |  |  |  |  |  |  |  |  | 0.0089 µM (active) |  | inactive |  |  | inactive |  |  |
| Cc1c(C(=O)NN2CCCCC2)nn(-c2ccc(Cl)cc2Cl)c1-c1ccc(Cl)cc1 |  |  | 19 µM (active) |  |  |  |  |  |  | 13.5 µM (active) | 13.5 µM (active) | 12 µM (active) |  |  |  |  | 11.2 µM (active) | inactive | 8.91 µM (active) |  |
| C=CCc1cc(OC)c(O)c(C(=O)NCCO)c1 | inactive |  | inactive | inactive | inactive | inactive | inactive | inactive | inactive | inactive | inactive | inactive | inactive | inactive | inactive | inactive | inactive | inactive | inactive | inactive |
| N=C(N)c1ccc2cc(OC(=O)c3ccc(N=C(N)N)cc3)ccc2c1 | 4.47 µM (active) |  |  | 4.78 µM (active) |  |  |  |  |  | 7.57 µM (active) |  |  |  |  |  |  | 7.08 µM (active) | inactive |  | 5.36 µM (active) |
| CCCCC(CC)COC(=O)C(C#N)=C(c1ccccc1)c1ccccc1 (stereo not given) |  |  |  | inactive | inactive | inactive | inactive |  |  | inactive | inactive | inactive |  | 8.91 µM (active) | inactive |  |  | inactive | inactive |  |
| O=C1CCc2ccc(OCCCCN3CCN(c4cccc(Cl)c4Cl)CC3)cc2N1 |  | inactive | inactive | inactive | inactive | inactive | inactive |  |  | inactive | inactive | inactive |  |  | inactive |  | 11.2 µM (active) | inactive |  | inactive |
| CCCCCCCCCCCCCCCCCCCCCCO | inactive |  | inactive | inactive | inactive | inactive | inactive | inactive | inactive | inactive | inactive | inactive | inactive | inactive | inactive | inactive | inactive | inactive | inactive | inactive |
| NNc1nncc2ccccc12 |  | inactive | inactive |  | inactive |  | inactive |  |  | 6.42 µM (active) | 5.1 µM (active) |  | 3.98 µM (active) |  |  | 3.98 µM (active) | 1.41 µM (active) |  |  |  |
| Cc1nc(Nc2ncc(C(=O)Nc3c(C)cccc3Cl)s2)cc(N2CCN(CCO)CC2)n1 |  | inactive |  | inactive | inactive | inactive | inactive | inactive | inactive |  | 13.5 µM (active) | 13.5 µM (active) |  |  | inactive |  | 7.08 µM (active) | inactive | 14.1 µM (active) | 15.1 µM (active) |
| CN1CCC(=C2c3ccccc3CCc3sccc32)CC1 |  |  | inactive |  | inactive |  | inactive |  |  | 4.78 µM (active) | 4.26 µM (active) |  | 5.01 µM (active) | inactive | inactive |  | 8.91 µM (active) |  |  | 6.01 µM (active) |
| Cc1nc2n(c(=O)c1CCN1CCC(c3noc4cc(F)ccc34)CC1)CCCC2 |  | inactive | inactive | inactive | inactive | inactive | inactive |  | inactive |  | inactive | inactive | inactive | inactive | inactive | inactive | 12.6 µM (active) | inactive | inactive | inactive |
| CCCCCCCCOc1ccccc1C(=O)Nc1ccc(C(=O)OCC[N+](C)(CC)CC)cc1 | 6.31 µM (active) |  |  |  |  |  |  | 6.01 µM (active) | 8.91 µM (active) |  |  |  |  | 10 µM (active) | inactive |  | 8.91 µM (active) |  |  | 12 µM (active) |
| COCCCOc1ccnc(CS(=O)c2nc3ccccc3[nH]2)c1C (stereo not given) | inactive | inactive |  | inactive | inactive | inactive | inactive | inactive | inactive |  |  | inactive |  | inactive | inactive | inactive |  | inactive | inactive | inactive |
| Cc1cc(=O)c2c(O)c3c(O)cc(=O)c4c3c3c(cc(O)c1c23)C(C)(C)C=4O | 1.58 µM (active) | 2.69 µM (active) |  | 3.38 µM (active) |  |  | 2.13 µM (active) | 2.39 µM (active) | 1.12 µM (active) | 2.39 µM (active) | 2.69 µM (active) |  | 1.26 µM (active) | 2 µM (active) | inactive | 2 µM (active) | 0.355 µM (active) |  | 1 µM (active) | 2.13 µM (active) |
| C[Se]CCC(N)C(=O)O (stereo not given) | inactive | inactive |  | inactive | inactive | inactive | inactive | inactive | inactive | inactive | inactive | inactive | inactive | inactive | inactive | inactive | inactive | inactive | inactive | inactive |
| Nc1nc(Cl)nc2c1ncn2[C@H]1C[C@H](O)[C@@H](CO)O1 | inactive |  |  |  |  |  |  |  | inactive |  |  |  | inactive | inactive | inactive | inactive | inactive | inactive | inactive |  |
| CCc1nc(N)nc(N)c1-c1ccc(Cl)cc1 | inactive | inactive |  | inactive | inactive | inactive |  |  | inactive |  |  |  | inactive | 0.0501 µM (active) | 0.0501 µM (active) | 11.2 µM (active) |  | inactive | inactive | 0.019 µM (active) |
| CN(c1nccc(=O)[nH]1)C1CCN(c2nc3ccccc3n2Cc2ccc(F)cc2)CC1 | inactive | inactive |  | inactive |  |  | inactive | inactive | inactive |  |  |  |  |  | inactive | inactive | 10 µM (active) | inactive |  |  |
| Cc1ncc([N+](=O)[O-])n1CC(C)O (stereo not given) | inactive | inactive |  | inactive | inactive | inactive | inactive | inactive | inactive | inactive | inactive | inactive | inactive | inactive | inactive | inactive | inactive | inactive | inactive | inactive |
| O=C(O)c1cn(-c2ccc(F)cc2)c2cc(N3CCNCC3)c(F)cc2c1=O |  |  |  |  |  |  |  |  |  |  | inactive | inactive |  | inactive | inactive | inactive |  | inactive | inactive |  |
| Cc1ccc(NC(=O)c2ccc(CN3CCN(C)CC3)cc2)cc1Nc1nccc(-c2cccnc2)n1 | 11.2 µM (active) |  |  |  |  |  |  |  |  | 15.1 µM (active) | 15.1 µM (active) | 12 µM (active) | 10 µM (active) | 8.91 µM (active) |  |  | 11.2 µM (active) |  | 8.91 µM (active) | 15.1 µM (active) |
| Cc1cc(C2CCCCC2)n(O)c(=O)c1 |  |  | 7.21 µM (active) | 5.73 µM (active) | 2.28 µM (active) | 5.73 µM (active) |  |  |  |  |  |  | inactive |  | 3.55 µM (active) |  | 3.55 µM (active) |  |  | 6.42 µM (active) |
| CC1=C(C)C(=O)C(C(CCCCCC(=O)O)c2ccccc2)=C(C)C1=O (stereo not given) | inactive | inactive |  | inactive |  | inactive | inactive | inactive | inactive |  |  |  | inactive | inactive | inactive | inactive | inactive | inactive |  |  |
| COc1ccc2cc([C@H](C)C(=O)O)ccc2c1 |  | inactive | inactive | inactive | inactive | inactive | inactive |  | inactive | inactive | inactive | inactive | inactive | inactive | inactive | inactive |  | inactive | inactive | inactive |
| C=C(c1ccc(C(=O)O)cc1)c1cc2c(cc1C)C(C)(C)CCC2(C)C |  | inactive | inactive | inactive | inactive | inactive | inactive |  | inactive |  | inactive | inactive |  | inactive | inactive |  | 8.91 µM (active) | inactive | inactive | inactive |
| Cc1cc(=O)oc2cc(O)ccc12 |  | inactive |  | inactive | inactive | inactive | inactive |  |  | inactive | inactive | inactive |  |  | inactive |  |  | 2 µM (active) |  | inactive |

Reference: PubChem BioAssay (NCATS)
